In PubChem BioAssay (Tox21):
Results filed as inconclusive are left out. A number with no mark means an inactive call. Calls of active or inactive are those of the source. Calls come from the whole dose curve; as a rule, active = well fitted activation curve with a large enough effect in the repeat runs; inconclusive = weak or mixed curves; inactive = flat fitted curve, though single readings scatter.

Assay: A CellTox Green Cytotoxicity Assay to monitor cytotoxicity in HepG2 cells - 32 hour (AID 1224883); note: nearly all actives have a fitted effect of over 50% in size
Conditions: CellTox Green fluorescence; series mostly up to 76.8 µM; cytotoxicity increase: at the top concentration
Text: National Center for Advancing Translational Sciences [NCATS]
NIH Chemical Genomics Center [NCGC]
U.S. Environmental Protection Agency [EPA]
National Institutes of Environmental Health Sciences [NIEHS]
National Toxicology Program [NTP]
Cell-based models are critical for drug discovery. Determining the natural cytotoxic effects resulting from test compounds is an essential research activity. A CellTox Green Cytotoxicity Assay to monitor cytotoxicity in real time of continues cell culture during 40 hours of the compound treatment was used to screen Tox21 10K library compounds in HepG2 cells. CellTox Green Cytotoxicity Assay is a nonlytic, homogeneous, biofluorescent method to measure cytotoxicity in cell culture after experimental manipulation. The assay system uses a proprietary asymmetric cyanine dye that is excluded from viable cells but preferentially stains the dead cell's DNA. […] Viable cells produce no appreciable increases in fluorescence. Therefore, the fluorescence signal produced by the binding interaction with dead cell DNA is proportional to cytotoxicity.
The mixture of HepG2 cell suspension and reagents were dispensed at 600cells/6 ul/well in 1536-well tissue culture treated black solid bottom plates using a Multidrop dispenser. After the assay plates were incubated at a 37 C/5% CO2 incubator for 5 hours, 23 nL of compounds dissolved in DMSO, positive and negative controls was transferred to the assay plate by a pintool work station. The plates were incubated at 37 C for 40 hours. The fluorescence intensity were measured at 0h, 8h, 16h, 24h, 32h and 40h time points using ViewLux plate reader during compound treatment.
% is set by controls: 0 for no effect and ±100 for the full control effect; potency is the fitted concentration of half-maximal effect.

Row | SMILES | cytotoxicity increase | Potency
1 | CC(C)(C)N(CCO)CCO | -0.8% | 
2 | CCCCCCC(=O)OCC | 16.3% | 
3 | CC(C)(O)C(=O)c1ccc(OCCO)cc1 | 0.382% | 
4 | COc1ccc(COC=O)cc1 | -6.04% | 
5 | CSc1nc(NC2CC2)nc(NC(C)(C)C)n1 | 20.8% | 
6 | CC(C=O)Cc1ccc(C(C)C)cc1 (stereo not given) | -0.554% | 
7 | C=C(C)C(=O)NCCCN(C)C | -16.8% | 
8 | C=CCn1c(=O)n([C@@H]2O[C@H](CO)[C@@H](O)[C@H]2O)c2nc(N)[nH]c(=O)c21 | -8.96% [at 35.3 µM] | 
9 | CCCCCCCCN(C)CCCCCCCC |  | 22.1 µM (active)
10 | CC1=CCC2C(C1)C2(C)C (stereo not given) | 6.59% | 
11 | C1C2OC2C2C1C1CC2C2OC12 (stereo not given) | 3.78% | 
12 | C#CC(O)CCCCC (stereo not given) | -1.48% | 
13 | C1COCCO1 | 6.16% | 
14 | O=c1[nH]c2ccccc2c(=O)n1CCCl | -17.8% [at 35.3 µM] | 
15 | CC(=O)OC(C)(C)C | -6.32% | 
16 | CCCCCCCCCCC1CO1 (stereo not given) | 3.55% | 
17 | CC(C)[C@H](N)C(=O)OCCOCn1cnc2c(=O)[nH]c(N)nc21 | -11.5% [at 35.3 µM] | 
18 | NC1CCN(c2cccc(Cl)n2)CC1 | -0.405% [at 35.3 µM] | 
19 | CCn1c(=O)c2c(nc(/C=C/c3ccc(OC)c(OC)c3)n2C)n(CC)c1=O | 2.59% [at 35.3 µM] | 
20 | N#CC1(O)CCCCC1 | -1.53% | 

Row | SMILES | cytotoxicity increase | Potency
21 | COC(C(=O)O)c1ccccc1 (stereo not given) | -6.21% | 
22 | C1CCCCCCCCCCC1 | -10.5% [at 15.8 µM] | 
23 | O=C1CC2(CCCC2)CC(=O)N1 | -9.41% [at 35.3 µM] | 
24 | CC(C)CCOC(=O)CC(C)C | -12% | 
25 | CCCOc1ccccc1-c1nc2n[nH]nc2c(=O)[nH]1 | -10.4% [at 35.3 µM] | 
26 | NC(=S)Nc1cccc2ccccc12 | 0.974% [at 6.97 µM] | 
27 | OC[C@H]1O[C@@H]2O[C@H]3[C@H](O)[C@@H](O)[C@@H](O[C@H]4[C@H](O)[C@@H](O)[C@@H](O[C@H]5[C@H](O)[C@@H](O)[C@@H](O[C@H]6[C@H](O)[C@@H](O)[C@@H](O[C@H]7[C@H](O)[C@@H](O)[C@@H](O[C@H]8[C@H](O)[C@@H](O)[C@@H](O[C@H]9[C@H](O)[C@@H](O)[C@@H](O[C@H]1[C@H](O)[C@H]2O)O[C@@H]9CO)O[C@@H]8CO)O[C@@H]7CO)O[C@@H]6CO)O[C@@H]5CO)O[C@@H]4CO)O[C@@H]3CO | 0.682% [at 35.3 µM] | 
28 | C=CCSCC1Nc2cc(Cl)c(S(N)(=O)=O)cc2S(=O)(=O)N1 (stereo not given) | -5.97% [at 35.3 µM] | 
29 | CC(C)(C)C(=O)/C=C/c1ccc(Cl)cc1 | 1.34% | 
30 | COC(=O)CCCC(=O)O | -10.7% | 
31 | CCCCCOC(=O)Nc1nc(=O)n([C@@H]2O[C@H](C)[C@@H](O)[C@H]2O)cc1F | 1.48% [at 35.3 µM] | 
32 | NC(=O)c1c(Cl)cccc1Cl | -9.43% | 
33 | CCCCCCOC(=O)CC(CC(=O)OCCCCCC)(OC(=O)CCC)C(=O)OCCCCCC | -10% | 
34 | C=C(C)C(=O)OCCCCCCCCCCCCCCCCCC | -0.434% [at 15.8 µM] | 
35 | CCCC(C)CO (stereo not given) | -4.16% | 
36 | CC(C)(C)CC(C)(C)N | 7.72% | 
37 | Cc1ncc(CSSCc2cnc(C)c(O)c2CO)c(CO)c1O | -17% [at 35.3 µM] | 
38 | Oc1ccc2c(c1)OC[C@@H](N1CCC(O)(c3ccc(F)cc3)CC1)[C@H]2O | -8.94% [at 35.3 µM] | 
39 | C=CC(=O)N1CCOCC1 | -12% | 
40 | COc1cc(O)cc(O)c1 | -8.94% [at 35.3 µM] | 
